FMDV inh = High Throughput Screening for Foot and Mouth Disease Virus Antivirals; FMDV antiviral cell-based qHTS; Potency, µM (top dose mostly 57.9 µM), for the others: at the top dose activity change, negative = inhibition, hits mostly inhibitors; actives 1.2% (n = 410,000); calls by dose curve; tested in HEK293T cells; further: read-out not given here; potency means the concentration at half of the fitted maximal effect; nearly all actives have a fitted effect of over 45% in size
Lassa entry inh = qHTS for Inhibitors of binding or entry into cells for Lassa Virus; Potency, µM (titrated, usually from 37.9 µM), without a hit: at the highest dose activity change, negative = inhibition, most hits filed as inhibitors; actives 1.2% (n = 300,000); AID 540256, 2011; Lassa virus pseudotype entry inhibition, cell reporter; calls by dose curve; tested in HEK293 cells; further: potency means the concentration at half of the fitted maximal effect; nearly all actives have a fitted effect of over 50% in size
HCV inh = qHTS Assay for Inhibitors of Hepatitis C Virus (HCV) | Huh7.5.1 HCVcc-Cre infection, luciferase reporter, 44 h | Potency, µM (highest dose often 41.8 µM), for inactives: at the top dose activity change, negative = inhibition, hits mostly inhibitors | actives 3.4% (n = 340,000); further: potency means the concentration at half of the fitted maximal effect
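Compounds are dispensed onto cells plated 4 h earlier at 1,000 per well, with HCVcc-Cre virus (about 0.5 moi) added next. Following 44 h of culture, luminescent signal is measured for 15 sec after 15 min with substrate at room temperature.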
MARV entry inh = qHTS for inhibitors of binding or entry into cells for Marburg Virus; Marburg virus pseudotyped entry inhibition, cell reporter; Potency, µM (series often up to 37.8 µM), for the others: top-dose activity change, negative = inhibition, usual class: inhibitors; actives 1.8% (n = 300,000); AID 540276, 2011; calls by dose curve; tested in HEK293 cells; further: potency means the concentration at half of the fitted maximal effect
HCMV inh = qHTS Assay for inhibitors of the human cytomegalovirus (HCMV) | HFF cells, HCMV-luciferase reporter, 72 h; stronger effect = lower value | activity change, negative = inhibition, % at 57.5 µM | actives 4.5% (n = 410,000); in the data active means activity change below about -60%; inconclusive means no clear call, values can overlap the other calls; inactive means above about -39%
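Two-dose cell screen: HFF monolayers treated with compounds and infected with luciferase-expressing HCMV at 1 PFU/cell, 72 h at 37C, then lysed for luciferase measurement.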
Giardia FBPA inh = qHTS Assay for Inhibitors of Fructose-1,6-bisphosphate Aldolase from Giardia Lamblia; A8B2U2; purified Giardia FBPA; Potency, µM (top dose mostly 59.6 µM), inactives show at the highest dose activity, negative = inhibition, most hits filed as inhibitors; actives 0.71% (n = 290,000); AID 2451, 2010; further: potency means the concentration at half of the fitted maximal effect; nearly all actives have a fitted effect of over 55% in size
Target sequence (A8B2U2 whole entry, looked up): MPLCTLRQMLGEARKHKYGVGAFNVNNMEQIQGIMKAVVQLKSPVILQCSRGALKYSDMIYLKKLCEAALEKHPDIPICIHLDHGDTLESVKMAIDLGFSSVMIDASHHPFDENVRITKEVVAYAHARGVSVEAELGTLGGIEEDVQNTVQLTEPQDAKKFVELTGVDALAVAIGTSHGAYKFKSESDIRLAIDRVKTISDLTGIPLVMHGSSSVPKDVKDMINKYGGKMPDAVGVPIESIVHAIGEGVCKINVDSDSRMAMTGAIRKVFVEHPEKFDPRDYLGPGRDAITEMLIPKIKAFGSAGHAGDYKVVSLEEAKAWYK
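40 nM FBPA preincubated 10 min at RT with compound (up to 57.5 uM final), then substrate plus GAPDH/TPI/NAD/arsenate coupling and diaphorase/resazurin added. Fluorescence read after 20 min at RT, 525/598 nm.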
The depositor's hits bear a star; u = inconclusive; x = no result shown; [ ] = dose if it differs, or a comment. In the library only some 8.3% were active in any assay of this set; here they are far more common. Unless noted, the call rests on the fitted dose curve; in most records, active means well fitted curve in the direction sought with a large enough effect; inconclusive means small, poorly fitted or top-dose-only effect, or another doubt; inactive means no such curve, though single readings can be large; an effect the other way counts as inactive or inconclusive. On the % scale 0 is the no-effect control and ±100 the full control effect.

SMILES	FMDV inh	Lassa entry inh	HCV inh	MARV entry inh	HCMV inh	Giardia FBPA inh
Cc1ccccc1Nc1sc(C(=O)c2ccccc2)c(N)c1C(=O)NCc1ccc(Cl)cc1	u	-21.4%[46.1 µM]	x	x	u	x
O=C(Nc1ccc(O)c2c(=O)cc(-c3ccccc3Cl)oc12)c1cc(Cl)cc(Cl)c1	x	x	x	x	x	7.2%
CCOc1ccc(-c2cc(C(=O)NCCCN3CCN(CC)CC3)c3ccccc3n2)cc1	31.0%	-1.7%	8.91µM*	u	56.9	2.7%
O=[N+]([O-])c1ccccc1-c1onc(-c2ccccc2Br)c1Br	x	x	x	x	10.7	x
C1CCC2(CC1)C1=C(CCCC1)Nc1nnnn12	-21.2%	-6.4%	7.4%	-9.5%	-92.6*	-20.3%
COCCN1C(=O)C2=C(C1=O)C1N(C)c3ccccc3[C@@]13C[C@@H](CO)N(S(=O)(=O)c1ccc(OC)cc1)C3=N2 (some centres undefined)	x	x	x	-2.8%[14.2 µM]	x	x
CC(C)CCOc1ccc(N)cc1	x	x	x	x	x	-27.0%
Cc1cc(C)n2cc(CSc3nnnn3-c3ccccc3)nc2n1	-18.1%	-2.9%	13.2%	0.8%	-70.9*	-5.8%
CCOC(=O)CSc1nc(C)cc(C)n1	-3.5%	14.5%	11.5%	u	20.7	2.7%
COc1ccc(O[C@H]2C=C[C@@H](c3ccccc3)O[C@H]2CO/N=C2/c3cc(OC)ccc3O[C@@H](c3cccc(OC)c3)[C@H]2O)cc1	x	x	x	u	x	-0.2%[12.9 µM]
O=S(=O)(c1ccc(-c2csc(-c3cccnc3)n2)cc1)N1CCOCC1	-22.1%	2.0%	-9.6%	u	-63.9*	0.9%
O=C(c1cccnc1)C1CCCN(Cc2ccc3c(c2)CN(C(=O)c2cnccn2)CCO3)C1 (centres undefined)	-14.7%	x	x	x	x	x
COc1ccc(Cl)cc1C(=O)Nc1ccc(S(=O)(=O)N2CCCC2)cc1	-20.2%	-1.6%	10.8%	12.9%	-101.5*	1.0%
N/C(Cc1ccc(Cl)cc1)=N\OC(=O)c1ccccc1	-6.3%	u	-0.6%	12.6µM*	33.0	-1.7%
COc1ccc(CCNC(=O)CCCn2c(=O)c3cccn3c3ccc(F)cc32)cc1OC	-9.8%	0.0%[46.1 µM]	x	x	-12.8	x
CCC(=O)Nc1nonc1-c1nc2ccccc2n1Cc1cccc2ccccc12	u	u	u	u	-104.1*	4.1%
Cc1ccc(C2(CCNCc3ccc(N(C)C)cc3)CCOC(C(C)C)C2)cc1 (centres undefined)	-24.7%	u	u	u	-39.5	-0.6%
COc1ccc(NC(=O)CCS(=O)(=O)c2ccc3c(c2)n(C)c(=O)c(=O)n3C)cc1Cl	-12.4%	-1.9%[46.1 µM]	x	9.5%[46.1 µM]	16.1	x
CCOC(=O)c1c(S(=O)(=O)N2CCCC(C(=O)NCc3ccc(Cl)cc3)C2)c(C)n(C)c1C (centres undefined)	14.7%	1.2%[46.1 µM]	x	x	-10.6	x
CC(C)C[C@H]1CN([C@@H](CC(C)C)CN2CCCC2CN2C(=S)NC[C@@H]2Cc2ccc(O)cc2)C(=S)N1CCc1ccccc1 (some centres undefined)	-20.4%	x	u	x	-80.2*	x
O=C(Nc1nnc(-c2ccc(F)cc2)o1)c1cccc([N+](=O)[O-])c1	19.0%	-25.1%	12.6µM*	u	-98.2*	-11.2%
CC(=O)c1cccc(OCC(=O)c2cc(C)n(-c3cc(C)on3)c2C)c1	22.4µM*	-42.9%	u	-28.6%	-3.4	u
CCNC(=S)NNC(=O)c1cc(-c2cccc(C)c2)nc2ccccc12	5.0%	u	-23.2%	-29.2%	118.2	u
CC1=C(C(=O)Nc2cc(C(=O)N3CCN(c4ccc(Cl)cc4)CC3)ccc2C)SCCO1	22.4µM*	x	x	x	u	x
CCN(C(=O)c1cccs1)c1nc(-c2ccc(OC)cc2)cs1	27.8%	9.3%[46.1 µM]	u	u	0.3	-9.0%
SMILES	FMDV inh	Lassa entry inh	HCV inh	MARV entry inh	HCMV inh	Giardia FBPA inh
COC(=O)c1c(NC(=O)C2CCCO2)sc2c1CCC2 (centres undefined)	10.9%	-0.2%	5.62µM*	18.8%	-36.5	4.3%
Cc1ccc(C(=O)Nc2ccc(N3CCN(C(=O)c4ccco4)CC3)cc2)c(Cl)c1	-1.1%	u	11.2µM*	-5.9%[46.1 µM]	-31.6	-11.6%
Fc1ccc(N/N=C/c2ccncc2)c(F)c1	24.7%	0.6%	1.5%	32.9%	113.0	6.3%
COc1ccc(OCCNC(=O)c2ccccc2OCC(=O)Nc2ccc(NC(C)=O)cc2)cc1	u	u	u	7.08µM*	-30.6	-0.9%
O=C(Nc1nc(-c2ccccn2)cs1)c1ccc(F)c(S(=O)(=O)N2CCOCC2)c1	u	x	3.55µM*	x	-97.4*	x
CCC1CN(C(=O)NCc2ccccc2)c2cc(Cl)ccc2O1 (centres undefined)	-5.9%	-10.7%[46.1 µM]	5.62µM*	x	-18.0	-0.9%
CCc1ccc(C2CC(=O)N3CN(c4ccccc4)CSC3=C2C#N)cc1 (centres undefined)	-14.1%	x	1.4%	x	25.9	u
COc1ccc(C2/C=C\[C@H](O[Si](C)(C)C(C)(C)C)[C@H](C(C)C)CC(=O)N2Cc2ccccc2)cc1 (some centres undefined)	x	x	x	x	x	3.1%
CCOC(=O)C1OC1C(=O)N[C@@H](CC(C)C)C(=O)NCCC(C)C (some centres undefined)	x	x	x	x	x	0.2%
COc1ccc(C(=O)CC2(O)C(=O)N(Cc3ccccc3)c3ccc(Br)cc32)cc1 (centres undefined)	-3.4%	-20.4%[46.1 µM]	x	-26.7%[46.1 µM]	8.7	x
CCOC(=O)N1CCC(NC(=O)C2CCCN(S(=O)(=O)c3ccc4c(c3)oc(=O)n4C)C2)CC1 (centres undefined)	x	-15.7%	12.8%	8.7%	-62.8*	1.0%
COC(=O)c1c(C)nc(C)c(C(=O)OC)c1-c1ccccc1[N+](=O)[O-]	x	x	x	x	x	4.0%
COc1ccc(-c2c(C)nn3c(N)c(-c4ccccc4)cnc23)cc1OC	13.5%	x	12.6µM*	x	2.7	-1.3%
COc1ccc(Nc2nc(Nc3ccc(OC)cc3OC)nc(N3CCOCC3)n2)c(OC)c1	0.0%	-17.6%[46.1 µM]	x	1µM*	-23.7	x
COc1ccc(C(=O)NN/C=C/C(=O)c2ccc(Br)cc2)cc1	-26.2%	x	x	x	48.7	x
FC(F)(F)c1ccccc1-c1nccc(-n2ccnc2)n1	-11.9%	x	x	x	x	-12.7%
COC1=CC2C(=O)C(C(c3ccccc3)C2C)C1(C)O (centres undefined)	x	x	x	0.9%[14.2 µM]	x	x
COc1ccc(C(=O)N/N=C/c2ccc(OC)c(OS(=O)(=O)c3ccccc3)c2)cc1	-11.3%	u	10µM*	u	u	-4.0%
COCC(C)n1c(C)cc(C(=O)CSc2ncccn2)c1C (centres undefined)	57.6%	8.7%	27.5%	3.0%[46.1 µM]	70.7	-0.9%
C=CCN(c1ccccc1)S(=O)(=O)c1cccc(C(=O)Nc2cc(C)ccn2)c1	16.4%	17.8µM*	u	8.91µM*	u	x
